D2 ag-1 = activates the human D2 dopamine receptor; P14416; HEK293 T-REx D2 cells, calcium flux agonist mode; activation, % at 2 µM; 340,000 compounds, 0.53% hits;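 active means activation over 3 SD above normal in the single-dose calcium agonist read, cut at about 30% in these data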; further: 0% is about no effect
Target sequence (P14416 whole entry, looked up): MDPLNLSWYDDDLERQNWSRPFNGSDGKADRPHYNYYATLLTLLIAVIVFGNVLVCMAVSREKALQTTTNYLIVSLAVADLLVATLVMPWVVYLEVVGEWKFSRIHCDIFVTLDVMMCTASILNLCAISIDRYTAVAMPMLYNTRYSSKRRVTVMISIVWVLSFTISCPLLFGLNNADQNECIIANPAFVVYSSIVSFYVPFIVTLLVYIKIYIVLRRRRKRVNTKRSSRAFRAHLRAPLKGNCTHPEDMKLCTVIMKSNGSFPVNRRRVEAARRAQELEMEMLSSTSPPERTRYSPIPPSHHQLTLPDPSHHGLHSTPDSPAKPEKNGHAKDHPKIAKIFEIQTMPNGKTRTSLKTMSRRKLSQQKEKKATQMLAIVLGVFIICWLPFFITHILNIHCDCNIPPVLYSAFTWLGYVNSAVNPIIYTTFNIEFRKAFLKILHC
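Tetracycline-induced HEK293 T-REx cells with force-coupled D2 receptor, plated overnight at 30 C, loaded with no-wash calcium dye. After a 10 s baseline, compound was pin-added and calcium flux read kinetically for 180 s; calcium rises flagged agonists.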
D2 PAM-1 = positive allosteric modulators of human D2 dopamine receptor; P14416; potentiation, % (no concentration beside the values); 360,000 compounds, 0.23% hits; DiscoveRx D2 beta-arrestin cells, luminescence, 90 min; 100% = 57 uM dopamine signal; in the data active means potentiation above about 50%; inconclusive means mostly about 30% to 49%
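D2 cells co-treated with compound plus 50 nM dopamine (EC20) for 90 min at 37 deg C to detect potentiation. Beta-arrestin recruitment was read as enzyme-fragment luminescence after 1 h at ambient temperature. Full response was set by 57 uM dopamine.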
D2 ag-2 = activates the human D2 dopamine receptor; activation, % (no concentration beside the values); DiscoveRx PathHunter D2 beta-arrestin, luminescence, 90 min; 100% = 57 uM dopamine signal; AID 624465; P14416; 360,000 compounds, 0.084% hits; in the data active means activation above about 40%; inconclusive means between about 15% and that limit
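Agonist mode: compounds alone added to overnight-plated D2 PathHunter cells for 90 min at 37 C, with 57 uM final dopamine (EC100) defining full response. Beta-arrestin recruitment detected by chemiluminescent reagent, read after 1 h at ambient temperature.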
D2 PAM-2 = positive allosteric modulators of human D2 dopamine receptor; P14416; HEK293 T-REx D2, calcium flux, EC20 dopamine potentiation; potentiation, % at 10 µM; 340,000 compounds, 0.34% hits;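 active means potentiation over 3 SD above the plate norm, cut at about 30% in these data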; further: 0% is about no effect
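Tetracycline-induced Hek293 Trex D2 cells, force-coupled to calcium, loaded with no-wash calcium dye. Compound added with 180 s kinetic read for agonism, then EC20 dopamine and a further 180 s read for potentiation.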
D2 antagonist = antagonizes the human D2 dopamine receptor. P14416. HEK293 TREx D2 cells, calcium flux, dopamine EC80. inhibition, % at 10 µM. 340,000 compounds, 2% hits; in the data active means inhibition above about 30%; inactive means below that, where a call was filed; further: 0% is about no effect
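Calcium mobilization kinetics were recorded at 1 s intervals in tetracycline-induced HEK293 T-REx D2 cells, first for 180 s after compound addition and then 180 s after EC80 dopamine.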
D3 arrestin ag = confirmation of human D3 dopamine receptor agonists, beta-arrestin | DiscoveRx D3 beta-arrestin cells, luminescence, 90 min | 2,300 compounds, 4% hits | AID 720506 | Potency, µM (top dose mostly 76.9 µM), inactives show at the top dose activation, most hits filed as activators | shares compounds with D2 ag-1;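 further: potency means the concentration at half of the fitted maximal effect; 100% = dopamine control response; nearly all actives have a fitted effect of over 70% in size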
D2 ag-3 = activates human D2 dopamine receptor in D3 counterscreen | shares compounds with D2 ag-1 | DiscoveRx PathHunter D2 beta-arrestin, luminescence, 90 min; response scale: percent relative to full dopamine signal | Potency, µM (doses to about 76.9 µM), without a hit: top-dose activation, most hits filed as activators | 2,300 compounds, 5.9% hits | AID 720507; further: potency means the concentration at half of the fitted maximal effect; % of control where 0% means no effect; nearly all actives have a fitted effect of over 70% in size
* marks the source's active call; other numbers are inactive results; ? = inconclusive; . = not tested or not shown. An excerpt weighted towards active compounds, which were near 2.4% of everything screened. Unless noted, the call rests on the fitted dose curve; in most records, active means well fitted activation curve with a large enough effect; inconclusive means small, poorly fitted or top-dose-only effect; inactive means flat fitted curve, though single readings scatter.

SMILES	D2 ag-1	D2 PAM-1	D2 ag-2	D2 PAM-2	D2 antagonist	D3 arrestin ag	D2 ag-3
Cc1ccc(NC(=O)Cn2c(-c3ccc4c(c3)OCO4)cn(-c3ccccc3)c2=O)cc1	0	.	.	12	.	.	.
Cc1ccc(Cl)cc1NC(=O)CSc1ccc(C(=O)O)cn1	0	.	.	9	.	.	.
COc1cccc(C2CC(=O)Nc3cc4c(cc32)CCC4)c1 (configuration not stated)	-1	-4	-7	13	10	23%	10%
Cc1ccc(N(CC(=O)Nc2ccc(C)c(F)c2)S(=O)(=O)c2c(C)n[nH]c2C)cc1	1	.	.	-8	.	.	.
CCOc1ccccc1N1CCN(Cc2cccc(OC)c2O)CC1	45*	-2	13	-5	68*	-12%	29%
Cc1nc2sccn2c(=O)c1S(=O)(=O)N1CCN(c2ccc(F)cc2)CC1	0	-4	-6	-4	-11	.	.
COc1cc(OC)c2c(-c3ccccc3)cc(=O)oc2c1C(CCN1CCN(c2ccccc2)CC1)c1ccc(N(C)C)cc1 (configuration not stated)	.	-19	4	.	.	-6%	19%
COc1ccc(-c2nc(SCC(=O)Nc3ccc4c(c3)OCCO4)c(-c3ccc(C)cc3)[nH]2)cc1OC	.	.	.	-12	.	.	.
c1ccc(OCCN2CCN(Cc3nc(-c4ccc5c(c4)OCO5)no3)CC2)cc1	64*	-3	6	-12	69*	?	?
COc1ccc(NS(=O)(=O)c2cccc(C(=O)NNC(=O)c3ccc(C)o3)c2)cc1	0	-3	-2	-11	-5	2%	2%
CCOC(=O)C1=C(CSc2nc(CC)c(C)cc2C#N)OC(N)=C(C#N)C1c1ccc(OC)cc1 (configuration not stated)	3	2	-2	-1	13	10%	2%
COC(=O)c1cc(CN2CCN(c3ccccc3)CC2)ccc1O	6	-60	6	-5	16	3%	8%
OCC[C@H]1C[C@H](O)[C@@H](O)[C@@]2(OCCCc3ccccc32)O1	1	-2	-3	0	-7	0%	-4%
CCOc1ccc(C(=O)N/N=C(\c2ccccc2)c2ccccn2)cc1	-1	-28	-4	5	21	-23%	-11%
CC(=O)c1cccc(-c2ccnc3c2CC(C(=O)Nc2cccc(OC(F)(F)F)c2)O3)c1 (configuration not stated)	.	-10	1	.	.	.	.
COc1cccc(/C=C/C(=O)OCC(=O)Nc2ccc(Cl)c(S(=O)(=O)N(C)C)c2)c1	2	0	-3	4	-15	.	.
CCCCCCCCC(NC(=O)c1ccc(C#N)cc1)C(=O)NCCC (configuration not stated)	0	-4	-3	-1	0	-13%	-2%
CCN1CCN(c2ncnc3scc(-c4ccc(OC)cc4)c23)CC1	41*	5	78*	-1	-13	0%	40µM*
COc1cc(/C=C/C(O)=C/C(=O)/C=C/c2ccc(O)cc2)ccc1O	48*	-6	-5	-12	-12	-8%	-4%
CCC1(c2ccccc2)NC(=O)N(CC(=O)NNC(=O)CCN2CCN(c3ccccc3)CC2)C1=O (configuration not stated)	68*	-10	12	-41	89*	11%	21%
CCC(C)(C)NC(=O)C(C(C)C)N(CC1CCCO1)C(=O)CNS(=O)(=O)c1ccccc1 (configuration not stated)	-1	-4	2	9	7	.	.
CCOc1ccc(CCNC(=O)C2CCN(Cc3nc(-c4ccc(OC)c(OC)c4)oc3C)CC2)cc1OCC	0	.	.	-8	.	.	.
NC(=O)c1ccc(NC(=O)CN2CCN(c3ccc(Cl)cc3)CC2)cc1	.	-2	-4	6	.	.	.
CCCn1c(N2CCN(C(=O)Nc3ccc(Cl)cc3)CC2)nc2ccccc21	.	7	?	.	.	13%	?
C/C(CC(=O)Nc1ccccn1)=N\NC(=O)c1cccc(C)c1	2	-10	-1	3	-4	.	.
